# A selection: hits, their analogues and other compounds. The true share with any hit is near 1.1%.
# 3CLpro inhibitor = SARS-CoV 3CLpro protease inhibition; recombinant SARS-CoV 3CLpro, quenched FRET peptide cleavage; AID 1706; hit rate 0.14% among 290,000; inhibition, % at 6 µM; P0C6X7; in the data active = inhibition above about 12%
# PrPC TRFRET = cell surface PrPC inhibition, primary TR-FRET screen | P04156 | TR-FRET read-out | inhibition, % at 13.8 µM | hit rate 0.43% among 370,000 | AID 720596; in the data active = inhibition above about 24%; also: 0% = median of the test wells and 100% = reference compound wells
# BJeLR lethal = BJeLR cell viability loss; inhibition, % (concentration not given with the values); AID 1554; BJeLR (HRASV12) viability, CellTiter-Glo ATP luminescence, 48 h; hit rate 0.17% among 300,000; in the data active = inhibition above about 50%
# DUSP3 inh = DUSP3 (human) phosphatase inhibition; P51452; recombinant VHR phosphatase, pNPP absorbance; inhibition, % at 13.3 µM; hit rate 0.52% among 290,000; in the data active = inhibition above about 50%
# PrPC confirm = cell surface PrPC inhibition, TR-FRET confirmation. shares compounds with PrPC TRFRET. cell surface PrPC level. inhibition, % at 13.8 µM. hit rate 65% among 1,500; in the data active = inhibition above about 25%
# LD9 cytotox = LD9 cell cytotoxicity, PrPc inhibitor counter-screen; shares compounds with PrPC TRFRET; LD9 cells cytotoxicity, luminescence viability; inhibition, % at 13.8 µM; hit rate 29% among 1,500; AID 743201; in the data active = inhibition above about 9.5%
# Numbers without * were called inactive; nt = no result shown.
SMILES,3CLpro inhibitor,PrPC TRFRET,BJeLR lethal,DUSP3 inh,PrPC confirm,LD9 cytotox
CCn1cc(C(=O)OCC(=O)c2ccc(Cl)cc2)c(=O)c2ccc(C)nc21,0.5,-8.4,8.9,-0.6,nt,nt
CC(C)CNc1ncnc2c1ncn2[C@H]1CN(Cc2ccc(-c3ccccc3)cc2)C[C@@H](CO)O1,nt,0.1,nt,nt,nt,nt
CN(C)S(=O)(=O)c1ccc(N2CCCC2)c(C(=O)Nc2ccccc2)c1,nt,42.3*,-3.3,nt,40.5*,-9.8
Cc1cc(C(=O)Nc2ccc(F)cc2C)n(-c2ccccc2)n1,-0.1,-5.3,1.5,12.5,nt,nt
COc1cc2[nH]c(=S)n(NC(=O)c3ccccc3)c(=O)c2cc1OC,-2.5,36.4*,5.7,29.6,50.0*,-4.5
COc1cccc(NC(=O)c2cc(Cl)nnc2Cl)c1,6.5,-8.4,-7.6,14.7,nt,nt
O=C1C=CC(O)(c2cc(=O)c3c(O)cc(O)cc3o2)C=C1,-0.9,82.2*,-30.8,-10.7,76.8*,59.2*
O=C(NCCO)c1cccc(-c2cc(Nc3ccc(OC(F)(F)F)cc3)ncn2)c1,nt,-2.5,nt,nt,nt,nt
Cc1cc(C)cc(NC(=O)c2cccn2-c2ncc(C(F)(F)F)cc2Cl)c1,5.5,32.0*,16.5,31.1,17.0,2.2
CCc1nc(N2CCN(C(C)=O)CC2)c2c3c(sc2n1)CC(C(C)(C)C)CC3 (stereo unspecified),0.4,-5.4,-6.5,4.1,nt,nt
N#Cc1cn(C2OC(CO)C(O)C2O)c2ncnc(N)c12 (stereo unspecified),nt,26.4*,nt,nt,29.7*,39.9*
CN(C)c1nc(-c2ccccn2)nnc1-c1ccccc1,-1.6,26.8*,81.7*,24.4,35.6*,-1.3
Nc1nc2c(ncn2[C@@H]2O[C@H](C(=O)N[C@H](Cc3ccccc3)C(=O)NCCCc3ccccc3)[C@@H](O)[C@H]2O)c(=O)[nH]1,nt,-0.7,nt,nt,nt,nt
Cc1ccc(CC(=O)NNC(=O)c2cccs2)cc1C,nt,2.9,nt,nt,nt,nt
NC(=O)c1cn(C2OC(CO)C(O)C2O)c2ncnc(N)c12 (stereo unspecified),0.5,55.9*,91.0*,13.4,58.2*,40.0*
NC(Cc1ccc(F)cc1)c1csc(Nc2ccc(C(=O)c3ccccc3)cc2)n1 (stereo unspecified),nt,-0.1,nt,nt,nt,nt
Brc1ccc2nc(-c3ccc(CN4CCC5(CC4)CNc4ccccc45)cc3)c(-c3ccccc3)nc2c1,nt,25.8*,nt,nt,53.3*,-0.1
COc1cnc(-c2ccccn2)nc1N(C)C,-1.8,26.3*,-7.8,2.2,27.3*,1.2
COc1cc(NC(=O)COn2nnc3ccc(S(C)(=O)=O)cc32)cc(OC)c1,6.4,-8.0,5.7,4.7,nt,nt
O=C(Cn1nc(-c2ccccc2)ccc1=O)NCC1COCCO1 (stereo unspecified),-0.7,-2.6,13.4,26.8,nt,nt
Cc1nc(N2CCC(C)CC2)c2c(C)c(C(=O)Nc3ccc(C(F)(F)F)cc3)sc2n1,-3.8,-0.3,-0.5,-3.1,nt,nt
CCOc1ccc2c(c1)C(C)=CC(C)(C)N2S(=O)(=O)c1ccc(NC(C)=O)cc1,3.1,24.5*,50.4,25.2,11.6,16.0*
Cc1ccc(-n2c(C)cc(C(=O)CSc3nncs3)c2C)cc1,-0.8,38.9*,20.9,2.8,34.2*,1.5
Cc1nnc2c(SC(C)C)nc3ccccc3n12,-1.9,33.4*,2.8,7.9,46.9*,-8.3
CCOC(=O)c1c(NC(=O)CN2CCCCC2)sc(CN(C)C)c1-c1ccccc1,2.4,-0.3,-6.5,29.4,nt,nt
SMILES,3CLpro inhibitor,PrPC TRFRET,BJeLR lethal,DUSP3 inh,PrPC confirm,LD9 cytotox
COc1ccc(CCCNC(=O)C2Cc3c(-c4cccc(C(C)=O)c4)ccnc3O2)cc1 (stereo unspecified),nt,6.8,nt,nt,nt,nt
Cc1cc(C(=O)CSc2nncs2)c(C)n1-c1c(C)n(C)n(-c2ccccc2)c1=O,-1.5,-6.7,-0.6,10.2,nt,nt
CCCNC(=O)c1cc(C2CCCCN2C(=O)CCCc2ccccc2)on1 (stereo unspecified),nt,1.0,nt,nt,nt,nt
OC(CN1C2=NCCN2c2ccccc21)c1ccc2c(c1)OCO2 (stereo unspecified),-2.9,52.9*,-0.1,16.1,2.3,5.3
COc1ccc(C(=O)Nc2ccc(NC(=O)c3cc(OC)c(OC)c(OC)c3)cn2)cc1,-4.9,43.5*,-16.9,11.5,37.6*,2.4
COc1ccc(N2CC(C(=O)Nc3nnc(SCC(=O)Nc4ccc(NC(C)=O)cc4)s3)CC2=O)cc1 (stereo unspecified),nt,5.6,nt,nt,nt,nt
CC1CCC2(CC1)C(Nc1cccc(Cl)c1)=NC(=S)N2CC#N (stereo unspecified),-2.4,36.5*,-8.9,-3.3,38.9*,-6.8
COc1ccc(CN(C)C(=O)CSc2nnc(C3CC3)n2C2CC2)cc1,nt,4.4,nt,nt,nt,nt
CCOC(=O)[C@]12CCCC3=C1N(CCC3)C(=O)[C@@H](CC(=O)N1CCN(C(=O)C3CC3)CC1)C2,nt,-4.9,nt,nt,nt,nt
CCCCn1c(=N)n(CC(=O)c2ccc(Br)s2)c2ccccc21,0.6,36.8*,8.1,9.5,83.3*,27.9*
Cc1ccc(NC(=O)CSc2ncnc3ccccc23)cc1S(=O)(=O)N1CCCCCC1,-1.3,67.3*,5.4,-12.5,77.3*,5.7
Cc1ccc(S(=O)(=O)N2CCCCC2)cc1NC(=O)Cn1ncc(Cl)c(Cl)c1=O,nt,31.0*,nt,nt,-6.6,93.8*
Cc1ccc2nc(Br)c3c(c2c1)OC(CBr)C3 (stereo unspecified),3.3,28.6*,-3.3,-3.2,43.4*,-3.7
N#Cc1cc(F)cc(OCCCN2CCC(C(O)(c3ccccc3)c3ccccc3)CC2)c1,nt,-6.9,nt,nt,nt,nt
CC(C)(C)c1ccc(NC(=O)COc2ccc(-n3ccnc3)cc2)cc1,-1.6,27.9*,14.1,21.3,21.1,12.2*
O=C(Nc1cc(S(=O)(=O)N2CCOCC2)ccc1N1CCCC1)c1ccc(Cl)cc1,nt,11.7,nt,nt,nt,nt
NC(=O)c1ccc(-c2ccc(Br)cc2)o1,2.4,52.6*,6.3,14.1,63.4*,-8.7
O=C(CSc1ncnc2ccccc12)Nc1cccc(S(=O)(=O)N2CCCC2)c1,0.5,70.4*,-4.4,21.8,73.3*,-6.8
N#Cc1ccc(OCCCN2CCC(C(O)(c3ccccc3)c3ccccc3)CC2)cc1,nt,-16.8,nt,nt,nt,nt
OCC1OC(n2ccc3c(NO)ncnc32)C(O)C1O (stereo unspecified),nt,53.4*,nt,nt,44.1*,92.0*
O=C(CSc1cccc2cccc(Cl)c12)OCC(=O)N1CCN(C(=O)c2ccco2)CC1,5.8,42.9*,7.1,7.9,43.7*,-0.6
CC(C)NC(=O)C1(C)CCCCN1Cc1ccc(OCc2ccccc2)cc1 (stereo unspecified),nt,2.2,nt,nt,nt,nt
Cc1ccc(C(=O)C2CC2)cc1C,nt,-10.8,nt,nt,nt,nt
Nc1ccc2ccc(NS(=O)(=O)N3CCCCC3)cc2c1,nt,30.7*,nt,nt,12.5,9.0
Brc1ccc(-c2nn3c(-c4ccco4)nnc3s2)o1,-3.8,61.8*,1.7,17.7,75.7*,-3.3
O=C(CSc1ncnc2ccccc12)Nc1cc(S(=O)(=O)N2CCCCC2)ccc1Cl,0.8,19.9,12.9,5.1,nt,nt
